Laboratory results as given in PubChem BioAssay AID1159580 (chemical genetic matrix, 2015).
Screen size: about 5,500 compounds; about 2,000 (36%) were called active. Roughly 18% stayed inconclusive and do not appear here. Rule as the data show it: active = normalized growth mostly below about 0.91 (no sharp cut-off); inconclusive = no clear call, values can overlap the other calls; inactive = mostly above about 0.92. Some of the results follow.

Experiment: chemical genetic growth profiling, strain panel (AID 1159580);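 also: tested at 20 µM; growth read once vehicle control cultures reached saturation at 30 °C; 1 = growth at the plate median or of vehicle wells; lower values mean less growth of the strain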
Conditions: growth OD

Measured: normalized growth

C#CC1(O)CCC2C3CCC4=CC(=O)CCC4(C)C3CCC21C (stereo unspecified)
active: S. cerevisiae deletion strains, locus YNL307C, strain MCK1, hits give low values 0.906 | S. cerevisiae deletion strains, locus YOR184W, strain ser1, hits give low values 0.87 | S. cerevisiae deletion strains, locus YOR270C, strain vph1, hits give low values 0.727
inactive: S. cerevisiae deletion strains, locus YKL009W, strain mrt4, hits give low values 0.945 | S. cerevisiae deletion strains, locus YKL068W, hits give low values 0.991 | S. cerevisiae deletion strains, locus YKL085W, strain MDH1 (second series), hits give low values 0.99 | S. cerevisiae deletion strains, locus YKL085W, strain MDH1, hits give low values 0.99 | S. cerevisiae deletion strains, locus YKL160W, strain elf1, hits give low values 0.979 | S. cerevisiae deletion strains, locus YKL190W, strain CNB1, hits give low values 0.997 | S. cerevisiae deletion strains, locus YKR001C, strain vps1, hits give low values 0.99 | S. cerevisiae deletion strains, locus YKR026C, strain gcn3, hits give low values 0.991 | S. cerevisiae deletion strains, locus YKR091W, strain srl3, hits give low values 0.977 | S. cerevisiae deletion strains, locus YLL001W, strain dnm1, hits give low values 1 | S. cerevisiae deletion strains, locus YLL026W, hits give low values 0.986 | S. cerevisiae deletion strains, locus YLL041C, strain sdh2, hits give low values 0.998 | S. cerevisiae deletion strains, locus YLR027C, strain aat2, hits give low values 0.986 | S. cerevisiae deletion strains, locus YLR039C, strain RIC1, hits give low values 1.31 | S. cerevisiae deletion strains, locus YLR058C, strain SHM2, hits give low values 0.986 | S. cerevisiae deletion strains, locus YLR102C, strain apc9, hits give low values 0.978 | S. cerevisiae deletion strains, locus YLR113W, strain HOG1, hits give low values 1.03 | S. cerevisiae deletion strains, locus YLR221C, strain rsa3, hits give low values 1 | S. cerevisiae deletion strains, locus YLR258W, strain gsy2, hits give low values 0.983 | S. cerevisiae deletion strains, locus YLR262C, strain YPT6 (second series), hits give low values 1.05 | S. cerevisiae deletion strains, locus YLR262C, strain YPT6, hits give low values 1.2 | S. cerevisiae deletion strains, locus YLR268W, strain sec22, hits give low values 0.987 | S. cerevisiae deletion strains, locus YLR320W, strain mms22, hits give low values 0.997 | S. cerevisiae deletion strains, locus YLR330W, strain CHS5, hits give low values 0.988 | S. cerevisiae deletion strains, locus YLR342W, strain FKS1 (second series), hits give low values 0.909 | S. cerevisiae deletion strains, locus YLR342W, strain FKS1, hits give low values 0.988 | S. cerevisiae deletion strains, locus YLR357W, strain rsc2, hits give low values 1 | S. cerevisiae deletion strains, locus YLR370C, strain arc18, hits give low values 0.975 | S. cerevisiae deletion strains, locus YLR371W, strain rom2, hits give low values 0.987 | S. cerevisiae deletion strains, locus YLR384C, strain iki3, hits give low values 0.99 | S. cerevisiae deletion strains, locus YLR418C, strain cdc73, hits give low values 0.921 | S. cerevisiae deletion strains, locus YML016C, strain PPZ1, hits give low values 0.989 | S. cerevisiae deletion strains, locus YML032C, strain rad52, hits give low values 0.99 | S. cerevisiae deletion strains, locus YML120C, strain ndi1, hits give low values 0.99 | S. cerevisiae deletion strains, locus YML124C, strain tub3, hits give low values 0.991 | S. cerevisiae deletion strains, locus YMR058W, strain fet3, hits give low values 0.948 | S. cerevisiae deletion strains, locus YMR078C, strain ctf18, hits give low values 0.976 | S. cerevisiae deletion strains, locus YMR125W, strain sto1, hits give low values 0.967 | S. cerevisiae deletion strains, locus YMR129W, hits give low values 0.988 | S. cerevisiae deletion strains, locus YMR205C, strain PFK2, hits give low values 0.991 | S. cerevisiae deletion strains, locus YMR223W, strain ubp8, hits give low values 0.957 | S. cerevisiae deletion strains, locus YMR231W, strain pep5, hits give low values 0.997 | S. cerevisiae deletion strains, locus YMR263W, strain SAP30, hits give low values 1.01 | S. cerevisiae deletion strains, locus YMR307W, strain GAS1, hits give low values 1.14 | S. cerevisiae deletion strains, locus YNL067W, strain RPL9B, hits give low values 1.02 | S. cerevisiae deletion strains, locus YNL071W, strain lat1, hits give low values 1 | S. cerevisiae deletion strains, locus YNL153C, strain GIM3, hits give low values 1.04 | S. cerevisiae deletion strains, locus YNL183C, strain NPR1, hits give low values 0.955 | S. cerevisiae deletion strains, locus YNL209W, strain ssb2, hits give low values 0.988 | S. cerevisiae deletion strains, locus YNL233W, strain BNI4, hits give low values 1.02 | S. cerevisiae deletion strains, locus YNL248C, strain rpa49, hits give low values 0.987 | S. cerevisiae deletion strains, locus YNL250W, strain rad50, hits give low values 0.978 | S. cerevisiae deletion strains, locus YNL271C, strain bni1, hits give low values 0.979 | S. cerevisiae deletion strains, locus YNL298W, strain CLA4, hits give low values 0.954 | S. cerevisiae deletion strains, locus YNL322C, strain KRE1 (second series), hits give low values 1 | S. cerevisiae deletion strains, locus YNR049C, strain mso1, hits give low values 0.965 | S. cerevisiae deletion strains, locus YNR052C, strain pop2, hits give low values 0.966 | S. cerevisiae deletion strains, locus YOL147C, strain pex11, hits give low values 0.994 | S. cerevisiae deletion strains, locus YOR001W, strain rrp6, hits give low values 0.998 | S. cerevisiae deletion strains, locus YOR061W, strain CKA2, hits give low values 0.986 | S. cerevisiae deletion strains, locus YOR069W, strain VPS5, hits give low values 0.981 | S. cerevisiae deletion strains, locus YOR070C, strain gyp1, hits give low values 0.992 | S. cerevisiae deletion strains, locus YOR080W, strain dia2, hits give low values 0.972 | S. cerevisiae deletion strains, locus YOR083W, strain WHI5, hits give low values 0.948 | S. cerevisiae deletion strains, locus YOR106W, strain vam3, hits give low values 0.965 | S. cerevisiae deletion strains, locus YOR136W, strain idh2, hits give low values 0.977 | S. cerevisiae deletion strains, locus YOR144C, strain elg1, hits give low values 0.975 | S. cerevisiae deletion strains, locus YOR231W, strain MKK1, hits give low values 1.02 | S. cerevisiae deletion strains, locus YOR265W, strain rbl2, hits give low values 0.988 | S. cerevisiae deletion strains, locus YOR290C, strain snf2, hits give low values 0.974 | S. cerevisiae deletion strains, locus YOR316C, strain cot1, hits give low values 0.979 | S. cerevisiae deletion strains, locus YPL051W, strain arl3, hits give low values 1.01 | S. cerevisiae deletion strains, locus YPL078C, strain atp4, hits give low values 0.987 | S. cerevisiae deletion strains, locus YPL106C, strain sse1, hits give low values 0.985 | S. cerevisiae deletion strains, locus YPL240C, strain hsp82, hits give low values 0.988 | S. cerevisiae deletion strains, locus YPL241C, strain CIN2, hits give low values 0.99 | S. cerevisiae deletion strains, locus YPL256C, strain CLN2, hits give low values 0.994 | S. cerevisiae deletion strains, locus YPR119W, strain clb2, hits give low values 0.983 | S. cerevisiae deletion strains, locus YPR141C, strain kar3, hits give low values 0.982 | S. cerevisiae deletion strains, locus YPR163C, strain tif3, hits give low values 0.977 | S. cerevisiae deletion strains, locus YPR167C, strain met16, hits give low values 0.97 | S. cerevisiae deletion strains, strain wtn01, hits give low values 0.955 | S. cerevisiae strains, strain wild type, hits give low values 0.99
